Screening data from PubChem BioAssay.
VDR inhibitor = inhibitors of human vitamin D receptor. P11473. VDR-SRC2-3 peptide fluorescence polarization, 2 h. Potency, µM, inactives show max response, negative = inhibition, hits mostly inhibitors. hit rate 0.93% among 400,000; note: % is set by controls: 0 for no effect and ±100 for the full control effect
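VDR–SRC2-3 interaction, FP format. Cmpds 23 nl via pintool, brief spin, 2 h ambient incubation.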
BAZ2B block = blocks human BAZ2B. Potency, µM (highest dose often 114 µM), without a hit: at the highest dose activity change, negative = inhibition, usual class: inhibitors. Q9UIF8. hit rate 4.4% among 360,000. AlphaScreen BAZ2B-H3K14Ac peptide displacement. AID 504333; note: % is set by controls: 0 for no effect and ±100 for the full control effect; nearly all actives have a fitted effect of over 60% in size
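Multi-concentration screen (max 110 uM) measuring displacement of acetylated histone H3 peptide from BAZ2B by AlphaScreen, using 50 nM protein, 50 nM peptide and 10 ug/mL streptavidin donor plus Ni-chelate acceptor beads.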
L3MBTL1 inh = L3MBTL1 (human) inhibition. Q9Y468. AID 485360. Potency, µM (highest dose often 57.1 µM), for the others: at the highest dose activity, negative = inhibition, hits mostly inhibitors. hit rate 0.66% among 230,000. AlphaScreen L3MBTL1–H3K9me1 peptide binding; note: % is set by controls: 0 for no effect and ±100 for the full control effect; nearly all actives have a fitted effect of over 60% in size
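L3MBTL1 50 nM + b-AHA-H3(1-15)K9me1 75 nM, 30 min RT; compound added, 30 min RT; streptavidin donor/Ni-chelate acceptor beads 10 ug/mL each final, 30 min RT dark; AlphaScreen read.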
HP1b chromo inh = inhibitors of HP1-beta chromodomain binding to methylated histone tails; hit rate 0.56% among 390,000; AID 540317; AlphaScreen HP1-beta / biotin-H3K9me3 peptide binding; Potency, µM (series often up to 114 µM), inactives show top-dose activity change, negative = inhibition, actives largely listed as inhibitors; note: nearly all actives have a fitted effect of over 70% in size
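Compound inhibition of the preformed complex between 50 nM HP1-beta and 50 nM biotinylated H3K9me3 peptide was read by AlphaScreen. Buffer was PBS pH 7.4 with 0.01% Tween-20. Incubations ran 30 min at room temperature, with 10 ug/mL donor/acceptor beads.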
PLK1 PBD block = inhibitors of human PLK1 polo-box domain binding. hit rate 2.8% among 360,000. P53350. Potency, µM, inactives show max response, negative = inhibition, usual class: inhibitors. Plk1 PBD binding of FITC phosphopeptide, fluorescence polarization; note: series mostly up to about 57 µM; % is set by controls: 0 for no effect and ±100 for the full control effect; nearly all actives have a fitted effect of over 65% in size
JMJD2A Tudor = JMJD2A Tudor domain (human) inhibition; AlphaScreen JMJD2A-Tudor / H3K4me3 peptide binding; Potency, µM (titrated, usually from 114 µM), for inactives: at the top dose activity change, negative = inhibition, usual class: inhibitors; hit rate 4.4% among 390,000; note: % is set by controls: 0 for no effect and ±100 for the full control effect; nearly all actives have a fitted effect of over 50% in size
Target sequence (O75164 whole entry, looked up, the tested form may be a part): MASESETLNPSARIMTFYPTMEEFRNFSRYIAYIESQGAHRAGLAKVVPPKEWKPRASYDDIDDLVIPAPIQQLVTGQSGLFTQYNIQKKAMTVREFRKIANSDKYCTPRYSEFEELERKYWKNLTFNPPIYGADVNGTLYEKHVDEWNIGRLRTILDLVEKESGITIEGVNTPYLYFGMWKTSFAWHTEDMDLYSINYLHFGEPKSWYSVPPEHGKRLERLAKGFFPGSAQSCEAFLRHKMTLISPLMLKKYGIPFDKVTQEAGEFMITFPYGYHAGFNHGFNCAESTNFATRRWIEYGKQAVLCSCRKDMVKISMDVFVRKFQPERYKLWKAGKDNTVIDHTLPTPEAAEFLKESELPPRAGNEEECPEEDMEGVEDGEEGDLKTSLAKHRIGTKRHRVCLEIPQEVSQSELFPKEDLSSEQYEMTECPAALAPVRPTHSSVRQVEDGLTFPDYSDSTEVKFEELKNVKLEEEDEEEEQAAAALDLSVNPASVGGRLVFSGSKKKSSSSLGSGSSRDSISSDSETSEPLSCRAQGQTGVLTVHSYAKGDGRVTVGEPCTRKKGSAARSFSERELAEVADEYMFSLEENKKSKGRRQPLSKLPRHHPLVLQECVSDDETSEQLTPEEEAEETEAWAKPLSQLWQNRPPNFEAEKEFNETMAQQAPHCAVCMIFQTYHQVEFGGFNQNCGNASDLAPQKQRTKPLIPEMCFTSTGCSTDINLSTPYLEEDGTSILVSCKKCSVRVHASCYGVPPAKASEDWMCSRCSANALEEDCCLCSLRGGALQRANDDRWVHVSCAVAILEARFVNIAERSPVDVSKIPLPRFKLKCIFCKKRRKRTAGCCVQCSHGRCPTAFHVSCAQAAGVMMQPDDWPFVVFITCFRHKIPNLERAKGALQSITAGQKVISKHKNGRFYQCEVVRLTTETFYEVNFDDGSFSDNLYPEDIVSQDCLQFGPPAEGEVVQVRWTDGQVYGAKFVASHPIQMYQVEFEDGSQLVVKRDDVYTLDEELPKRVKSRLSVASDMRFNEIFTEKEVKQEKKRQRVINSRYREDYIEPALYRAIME
* marks the source's active call; other numbers are inactive results; ? = inconclusive; nt = no result given; [ ] = another dose, or the depositor's remark. Sampled rows, rich in hits. Any-hit rate of the full collection: about 6.9%. Calls come from the whole dose curve; as a rule, active = well fitted curve in the direction sought with a large enough effect; inconclusive = small, poorly fitted or top-dose-only effect, or another doubt; inactive = no such curve, though single readings can be large; an effect the other way counts as inactive or inconclusive. Potency is the fitted concentration of half-maximal effect.

SMILES	VDR inhibitor	BAZ2B block	L3MBTL1 inh	HP1b chromo inh	PLK1 PBD block	JMJD2A Tudor
Cc1ccc(S(=O)(=O)NC(CC(=O)NCC2CCCO2)c2ccco2)cc1 (stereo not drawn)	1%	-5%	-5%	7%	-5%	4.5µM*
c1ccc2[nH]c(SN3CCOCC3)nc2c1	nt	20µM*	-1%	nt	nt	nt
CN(C)c1ccc(CN(Cc2ccco2)C(=O)c2ccc(F)cc2)cc1	10%	35µM*	nt	?	nt	45µM*
COc1ccc(-c2nc(C)ncc2N=Nc2ccccc2)cc1	-10%	11µM*	?	-80%	-3%	45µM*
CCN(CC)C1CC(=O)N(c2cccc(C)c2)C1=O (stereo not drawn)	nt	-1%	9%	nt	nt	nt
CCCn1c(CC)nc([N+](=O)[O-])c1S(=O)(=O)c1ccccc1	?	-2%	-2%	41%	?	-10%
CN(Cc1ccccc1)C(=O)C1CCN(S(=O)(=O)Cc2ccccc2)CC1	13%	-3%	nt	29%	nt	-25%
O=c1c2sc3ccccc3c2n(Cc2ccccc2F)c(=O)n1Cc1ccccc1	-4%	2%	nt	44%	nt	9%
CCCc1cc(=O)[nH]c(Nc2ccc(N3CCCCC3)cc2)n1	4%	50µM*	6%[11.4 µM]	?	1%	50µM*
O=C(/C=C/c1ccco1)Nc1nc(-c2ccccc2)cs1	-11%	?	-8%	-1%	-8%	-11%
O=C(CNCc1ccc(Cl)cc1)Nc1cc(S(=O)(=O)N2CCCC2)ccc1Cl	-5%	nt	nt	?	10%	3.5µM*
COc1ccc(OC)c(S(=O)(=O)NC(=O)C2(C)CCN2C(=O)CC2CCCC2)c1 (stereo not drawn)	nt	nt	nt	nt	-8%	nt
COc1cc(OC)c2ccc(=O)oc2c1C(CCN1CCCC(C)C1)c1ccc(N(C)C)cc1 (stereo not drawn)	-2%	?	nt	-20%	-3%	35µM*
CS(=O)(=O)c1ccc(Cl)c(NC(=O)C2CC(=O)N(Cc3ccco3)C2)c1 (stereo not drawn)	2%	-4%	?	28%	3%	-3%
CCc1nnc(NS(=O)(=O)c2ccc(NC(=S)NC(=O)/C=C/c3ccc(C(C)C)cc3)cc2)s1	-9%	50µM*	0%	?	21µM*	56µM*
CC(=O)Nc1ccc(S(=O)(=O)NC2=C(N3CCN(C)CC3)C(=O)c3ccccc3C2=O)cc1	6%	32µM*	nt	0%[57 µM]	-9%	-25%
COc1cc(OC)c2ccc(=O)oc2c1C(CC(=O)N1CCCC(C)C1)c1ccc2c(c1)OCO2 (stereo not drawn)	-4%	50µM*	nt	-10%	-17%	?
CC(C)CNC(=O)c1ccc(C2SCC(=O)N2Cc2ccccc2)cc1 (stereo not drawn)	79µM*	0%	10%	0%	24µM*	?
COCCCNC(=O)c1sc2nc(C)c(C(=O)Nc3ccc(C)cc3C)c(-c3ccccc3Cl)c2c1N	-17%	9%	nt	63%	nt	1%
Cc1ccc(-n2c(C)cc(/C=N/NC(=O)c3ccncc3)c2C)cc1C	?	50µM*	-24%	-16%	-4%	?
COc1ccc(C(C#N)=C2C=CC(=NO)C=C2)cc1	?	14µM*	nt	40µM*	27µM*	16µM*
Cc1cccc(/N=C/c2c(O)cc(C)oc2=O)n1	11%	-14%	?	6%	-5%	?
CC(C)C1C(=O)NC(=S)N1S(=O)(=O)c1ccc(C(C)(C)C)cc1 (stereo not drawn)	-18%	-7%	nt	-10%	24µM*	-12%
O=C(O)c1ccc(/C=C2\SC(=S)N(NC(=O)c3ccccc3)C2=O)cc1	-23%	-20%	nt	30%	-13%	-7%
Cc1ccc(N2CCN(S(=O)(=O)c3cc(C(=O)Nc4cc(Cl)cc(Cl)c4)ccc3F)CC2C)cc1 (stereo not drawn)	1%	-17%	nt	20%	nt	-16%
SMILES	VDR inhibitor	BAZ2B block	L3MBTL1 inh	HP1b chromo inh	PLK1 PBD block	JMJD2A Tudor
O=[N+]([O-])C1=CC=C2C(=NC3(CCCCC3)N2O)C1=NCCO	-9%	50µM*	-12%	-34%	-10%	-16%
Cc1ccc(-c2nnc3sc(C4COc5ccccc5O4)nn23)cc1 (stereo not drawn)	2%	-3%	3%	22%	-10%	-22%
CCn1c(-c2ccccc2)csc1=Nc1ccc(O)cc1	-7%	20µM*	?	?	-6%	32µM*
COc1ccc(C=O)cc1COc1ccc2c(c1)OCO2	7%	?	-18%	-30%	-4%	7.1µM*
CCN(Cc1nc(-c2ccc(OC)cc2)oc1C)S(=O)(=O)c1ccc(Cl)cc1	0%	?	nt	?	nt	32%
Cc1cc(NC(=O)c2cncc(Br)c2)n(-c2ccccn2)n1	-5%	50µM*	nt	29%	-7%	-6%
Cc1ccc2c(c1)-c1c(c(C(=O)NCCc3ccccc3)nn1C)CS2	11%	-10%	nt	18%	nt	-2%
COC(=O)N1CCC2(CC1)CN(c1cccc(-c3ccccc3)c1)C2	-13%	nt	nt	nt	nt	nt
CCCCNC(=O)CCn1c(=O)c2cccn2c2cccnc21	6%	-34%	nt	36%	nt	5%
Nc1sc2c(c1C(=O)NCCc1ccccc1)CCC2	?	?	-11%	?	?	-33%
CC(C)c1cc(C(=O)Nc2sc3c(c2C#N)CCC3)no1	1%	-3%	5%	12%	24µM*	-1%
Nc1ccc(C(CC(=O)O)n2cccc2)cc1 (stereo not drawn)	17%	79µM*	nt	?	-19%	?
CC1=NN(c2ccc(Cl)cc2)C(=O)C1	?	-33%	-9%	16%	2%	-24%
COc1ccc(OC)c(NC(=O)CSc2nc3nc(C)cc(C)n3n2)c1	-14%	10%	3%	39%	3%	-4%
Cn1c2cc(S(C)=O)sc2c2cnn(Cc3cccc(O)c3)c(=O)c21 (stereo not drawn)	nt	nt	nt	nt	nt	4%
Cc1ccc(F)c(NC(=O)/C(C#N)=C(\O)c2ccc(C(C)(C)C)cc2)c1	?	?	4%	12%	30µM*	-25%
Fc1ccc(-c2n[nH]c(=S)n2-c2ccc3c(c2)OCCO3)cc1	-15%	-23%	2%	?	-29%	2.8µM*
CNCCC=C1c2ccccc2C=Cc2ccccc21	-18%	nt	nt	39%	-13%	-15%
S=c1[nH]c(-c2ccccc2)cn1/N=C/c1ccc(Br)cc1	?	-12%	nt	33%	-14%	6%
CN(C)S(=O)(=O)c1ccc(C(=O)NCC2CC2(Cl)Cl)cc1 (stereo not drawn)	?	12%	nt	-7%	24µM*	13µM*
COc1ccc(C(c2nnnn2Cc2ccccc2)N2CCN(C/C=C/c3ccccc3)CC2)cc1 (stereo not drawn)	nt	nt	nt	nt	6%	nt
COc1cc(OC)cc(C(=O)N(Cc2ccco2)Cc2cccs2)c1	4%	nt	nt	11%	nt	-33%
CCOc1cc(N2CCOCC2)c(OCC)cc1NC(=O)c1ccc(=O)n(Cc2ccccc2)n1	nt	-2%	-8%	nt	nt	nt
Cc1cc(C)cc(NC(=O)N2CCC(CN3CCCCCC3)CC2)c1	11%	-15%	nt	3%	nt	-20%
CCN(CC)S(=O)(=O)c1cccc(-c2nnc(SCC(N)=O)n2C)c1	0%	-16%	nt	12%	-6%	-8%
CC(=O)N1c2ccc(S(=O)(=O)N3CCCCC3)cc2CC1C(=O)Nc1ccc(F)cc1C (stereo not drawn)	?	-6%	nt	-1%	27µM*	-27%
